Measurements taken from PubChem BioAssay (Tox21).
Results filed as inconclusive are left out. Where a call stands in place of a potency, no number is given. Unmarked numbers belong to inactive results. Active and inactive are the calls of the source. Calls follow the shape of the full dose curve.

Assay: qHTS assay to identify small molecule agonists or antagonists of the thyroid stimulating hormone receptor (TSHR) signaling pathway - wild type cell line counter screen (AID 1259384)
Details: HEK293 wild type, cAMP HTRF counter-screen; series mostly up to 92.4 µM; cAMP activity change: at the top concentration
Procedure, shortened: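 Counter screen in untransfected Hek293: compounds (15-point titration, triplicate) plus phosphodiesterase inhibitor Ro20-1724 added after 18 h plating; 30 min RT. Intracellular cAMP via competitive d2/cryptate immunoassay, 1 h incubation.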
Potency is read from the fitted curve at half-maximal effect.

SMILES	cAMP activity change	Potency
NC(Cc1ccc(Cl)cc1)C(=O)O (stereo not given)	-3.62% [at 0.349 µM, stronger effect = higher value]	–
O=C1CC2(CCCC2)CC(=O)N1CCCCN1CCN(c2ncccn2)CC1	–	inactive
Cc1ccc(-c2cc(C(F)(F)F)nn2-c2ccc(S(N)(=O)=O)cc2)cc1	–	inactive
CC(=O)CC(=O)Nc1ccc2[nH]c(=O)[nH]c2c1	-0.584%	–
c1ccc2cc3c(ccc4ccccc43)cc2c1	–	inactive
Cc1c(O)cccc1C(=O)N[C@@H](CSc1ccccc1)[C@H](O)CN1C[C@H]2CCCC[C@H]2C[C@H]1C(=O)NC(C)(C)C	–	inactive
O=C(O)c1cccc(C(=O)O)c1	–	inactive
CCN1CCCC1CNC(=O)c1cc(S(=O)(=O)CC)c(N)cc1OC (stereo not given)	1.91% [at 42.5 µM, stronger effect = higher value]	–
CCC[C@H](N[C@@H](C)C(=O)N1[C@H](C(=O)O)C[C@@H]2CCCC[C@@H]21)C(=O)OCC	–	inactive
CC(C)(C)NCC(O)c1cc(O)cc(O)c1 (stereo not given)	–	2.03 µM (active)
